Test results published in the supplement of paper PMC13380429.

Test system: Vero E6 infected with SARS-CoV-2
Assay: inhibition of SARS-CoV-2 cytopathic effect; higher = more antiviral protection, active = above 15
Conditions: 48 h

Measured: inhibition of SARS-CoV-2 cytopathic effect

CCC(=O)OCC(=O)[C@@]1(OC(=O)CC)[C@@H](C)C[C@H]2[C@@H]3CCC4=CC(=O)C=C[C@]4(C)[C@@]3(Cl)[C@@H](O)C[C@@]21C [beclomethasone-dipropionate]
inactive: 1 nM -9.44% | 8.33 nM -9.23% | 100 nM -11.4% | 833.33 nM -9.54% | 10000 nM -6.97%

CC(Cc1ccccc1)(NC(=O)CN)c1ccccc1 (stereo not given) [remacemide]
inactive: 1 nM 0.2% | 8.33 nM 0.62% | 100 nM -0.89% | 833.33 nM 0.88% | 10000 nM 0.24%

NC(=O)NCCN1CCN(c2cccc(C(F)(F)F)c2)CC1 [fluprazine]
inactive: 1 nM 1.46% | 8.33 nM 1.13% | 100 nM -1.67% | 833.33 nM -1.94% | 10000 nM -2.06%

O=C(NCCN1CCN(c2ncccn2)CC1)C12CC3CC(CC(C3)C1)C2 [adatanserin]
inactive: 1 nM -1.23% | 8.33 nM 0.62% | 100 nM -2.77% | 833.33 nM 2.26% | 10000 nM -1.99%

CC(=O)OCC(=O)[C@@]12N=C(C)O[C@@H]1C[C@H]1[C@@H]3CCC4=CC(=O)C=C[C@]4(C)[C@H]3[C@@H](O)C[C@@]12C [Deflazacort (Calcort)]
inactive: 1 nM 2.25% | 8.33 nM -0.15% | 100 nM -11.5% | 833.33 nM 2.17% | 10000 nM 0.96%

CCS(=O)(=O)Nc1ccc2c(c1)/C(=C(/Nc1ccc(CN3CCCCC3)cc1)c1ccccc1)C(=O)N2 [hesperadin]
inactive: 1 nM 1.74% | 8.33 nM 3.12% | 100 nM 0.27% | 833.33 nM -9.14% | 10000 nM -10.5%
